Drawing on PubChem BioAssay (NCI), this text covers growth for 14 compounds.

Structures are written as SMILES. This is part of a sample that, as a whole, favours compounds with a hit. Of some 83,000 tested, about 20% had one in any assay.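 Step 1: grow cells in 96-well plates. Step 2: add test compound at a single concentration. Step 3: incubate 48 h. Step 4: record percent growth.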 A number with no mark means an inactive call. Active and inactive are the calls of the source. How the source made its calls: active means growth percent below 10; inactive means the rest.

Test systems include NCI-H23 lung; NCI-H226 lung; HOP-62 NSCLC; NCI-H460 lung; HOP-92 NSCLC; NCI-H522 lung; A549/ATCC NSCLC; 786-0 renal; COLO 205 colon; NCI-H322M lung.
Holding throughout (experiment): NCI-60 one-dose screen, 48 h (100 = growth as untreated, 0 = no growth, -100 = all killed)
Common to all, as to details: 10 µM unless noted

Turning to `O=c1[nH]c2ccccc2n1C1CCN(CCOc2ccccc2)CC1`, the growth was 93% with NCI-H23 lung; 78.9% in the test on NCI-H226 lung; 96.7% with HOP-62 NSCLC; 94% in the test with NCI-H460 lung; 37.1% in the test with HOP-92 NSCLC; 76.3% in the test with NCI-H522 lung. Besides, the figures for the growth in the test with A549/ATCC NSCLC, in the test with 786-0 renal and with COLO 205 colon were -22.6% (active), 100% and 94.3%, respectively.
As to `COc1cc(Cn2ncc3ccc(NC(=O)c4cc5ccccc5oc4=N)cc32)cc(OC)c1OC`, the growth with NCI-H23 lung was 80.8%; in the test with NCI-H226 lung, 88.6%; in the test on NCI-H322M lung it was 89.6%; in the test with NCI-H460 lung, 91%; in the test with HOP-92 NSCLC it was 71.9%; in the test with NCI-H522 lung it was 20.3%. Besides, the growth with A549/ATCC NSCLC is 50.7%; with 786-0 renal it was 68%; with COLO 205 colon it was 55.1%.
Consider `O=C(Nc1ccc(Cl)cc1)Nc1ccc(Cl)c(C(F)(F)F)c1`, for which the growth in the test on NCI-H23 lung is -15.5% (active); in the test with NCI-H226 lung it was 2.69% (active); in the test on NCI-H322M lung, 17.1%; with HOP-62 NSCLC, 11.3%; in the test on NCI-H522 lung, 3.9% (active); with A549/ATCC NSCLC, 13.3%. In addition, the growth in the test on 786-0 renal is 15.1%; with COLO 205 colon, -73.8% (active).
Take `CN(C)c1ccc(-c2cc(-c3ccc(Nc4nc(Nc5ccc(Cl)cc5)nc(Nc5ccc(Cl)cc5)n4)cc3)no2)cc1`: the growth in the test with NCI-H23 lung is 45%; in the test with NCI-H226 lung it was 87.1%; in the test with NCI-H322M lung it was 65.2%; in the test with NCI-H460 lung, 27.1%; in the test with HOP-92 NSCLC, -11.5% (active); in the test with NCI-H522 lung, 55.9%. The growth with A549/ATCC NSCLC was 23.1%; in the test with 786-0 renal, 36.9%; in the test on COLO 205 colon, 0.291% (active).
For `COc1ccc(-c2ccc3c(c2)sc2nc(-c4ccc(F)cc4)cn23)cc1`, the growth with NCI-H23 lung is 81.1%; in the test on NCI-H226 lung it was 80.8%; in the test on NCI-H322M lung, 67.7%; in the test on NCI-H460 lung it was 15.4%; with HOP-92 NSCLC, 65.8%; in the test with NCI-H522 lung it was 66.1%. The growth in the test with A549/ATCC NSCLC was 30%; with 786-0 renal it was 76.2%; in the test with COLO 205 colon it was 1.69% (active).
Consider `COc1ccc2occ(C3=C(c4c[nH]c5ccccc45)C(=O)N(O)C3=O)c2c1`, for which the growth in the test on NCI-H23 lung is 86.3%; in the test with NCI-H226 lung it was 78.7%; in the test on NCI-H322M lung, 93.7%; with NCI-H460 lung, 95.4%; in the test with HOP-92 NSCLC, 87.8%; in the test on NCI-H522 lung it was 58.1%. In addition, the growth with A549/ATCC NSCLC is 93.6%; with 786-0 renal, 91.3%; with COLO 205 colon, 98.5%.
Consider `COC(=O)[C@H](CSC)N(C)C(=O)[C@@H]1CSSC[C@@H](NC(=O)c2nc3ccccc3cc2O)C(=O)NCC(=O)N1C`, for which the growth with NCI-H23 lung is 84.9%; with NCI-H226 lung it was 87.5%; with NCI-H322M lung, 100%; with NCI-H460 lung, 59.1%; with HOP-92 NSCLC it was 132%; with NCI-H522 lung, 45.9%. Moreover, the growth in the test with A549/ATCC NSCLC is 59.4%; with 786-0 renal it was 111%; in the test on COLO 205 colon, 16%.
Take `Cc1cc(C(=O)c2ccccc2)c(C)c2c1[nH]c1ccc(Cl)cc12`: the growth was 24.6% with NCI-H23 lung; 50.6% with NCI-H226 lung; 42% in the test on NCI-H322M lung; 5.49% (active) with NCI-H460 lung; 54.8% in the test with HOP-92 NSCLC; 20.8% in the test on NCI-H522 lung. The growth with A549/ATCC NSCLC is 19.6%; with 786-0 renal it was 24.4%; in the test on COLO 205 colon it was -24.8% (active).
`COC(=O)[C@]12CC[C@@H](C)[C@H](C)[C@@H]1C1=CC[C@@H]3[C@@]4(C)C(C=O)=C[C@@](C)(COC(C)=O)[C@@H]4[C@H](O)C[C@@]3(C)[C@]1(C)CC2`: the growth was -12.8% (active) with NCI-H23 lung; -25.2% (active) in the test with NCI-H226 lung; 28.3% in the test on NCI-H322M lung; -64.6% (active) in the test on NCI-H460 lung; -35% (active) in the test on NCI-H522 lung; 1.47% (active) in the test on A549/ATCC NSCLC. The growth is -36.2% (active) in the test with 786-0 renal and -40.4% (active) in the test with COLO 205 colon.
As for `CCN(CC)S(=O)(=O)c1cccc(-c2ccc3c(NC(=O)C4CC4)n[nH]c3c2)c1`, the growth with NCI-H23 lung was 28.5% [6.25 µM]; in the test with NCI-H226 lung, 26.5% [6.25 µM]; in the test on NCI-H322M lung it was 55.6% [6.25 µM]; in the test on NCI-H460 lung, 12.3% [6.25 µM]; in the test on HOP-92 NSCLC, 41.3% [6.25 µM]; with NCI-H522 lung, -17% [6.25 µM] (active). Also, the growth with A549/ATCC NSCLC is 21.2% [6.25 µM]; with 786-0 renal it was 18.1% [6.25 µM]; in the test on COLO 205 colon it was 3.94% [6.25 µM] (active).
As for `COc1ccc2nc(NNC(=O)c3cnccn3)c3cccn3c2c1`, the growth was -24.3% (active) in the test with NCI-H23 lung; 14.9% with NCI-H226 lung; 8.34% (active) in the test with NCI-H322M lung; -2.09% (active) with NCI-H460 lung; 29.3% in the test with HOP-92 NSCLC; -2.64% (active) with NCI-H522 lung. Further, the growth with A549/ATCC NSCLC was 9.52% (active); in the test on 786-0 renal, -12% (active); with COLO 205 colon, -27% (active).
For the compound `COc1ccc(NC(=O)c2nc(-c3cc(OC)c(OC)c(OC)c3)n(-c3cccc4ccccc34)n2)cc1OC`, the growth was 45.4% in the test on NCI-H23 lung; 44.9% in the test on NCI-H226 lung; 44.8% with NCI-H322M lung; 42.1% with HOP-62 NSCLC; 21.8% in the test with NCI-H522 lung; 50.6% with A549/ATCC NSCLC. The figures for the growth with 786-0 renal and in the test on COLO 205 colon were 31.8% and 37.1%, respectively.
For `Cc1ccc(Cc2cnc(NC(=O)c3ccc4noc(-c5ccccc5)c4c3)s2)cc1`, the growth in the test on NCI-H23 lung was 94.4%; in the test on NCI-H226 lung, 88.3%; in the test with NCI-H322M lung it was 88.5%; in the test with NCI-H460 lung, 84.3%; with HOP-92 NSCLC, 103%; in the test on NCI-H522 lung, 72.7%. For the same compound, the growth was 71.7% in the test on A549/ATCC NSCLC, 96.2% with 786-0 renal and 107% with COLO 205 colon.
Turning to `Cc1ccc2[nH]c(=O)c3c(c2c1)OC(N)=C(C#N)C31c2cc(Br)ccc2-c2ccc(Br)cc21`, the growth is 59.1% in the test with NCI-H23 lung; 58.7% in the test on NCI-H226 lung; 75.3% in the test with NCI-H322M lung; 40.5% with NCI-H460 lung; 42.7% with HOP-92 NSCLC; 74.2% in the test with NCI-H522 lung. In addition, the growth is 53.9% in the test with A549/ATCC NSCLC, 46.4% in the test with 786-0 renal and 30.2% in the test with COLO 205 colon.
